Reference: publication PMC5540273 (PLoS ONE, 2017)

These compounds were tested on FLT4. Conditions: concentration: 1 μM, replicates: in singlicate; n = 1.
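Note: KINOMEscan kinase panel screen.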

SMILES	%Inh [%]
CCS(=O)(=O)c1ccc(OC)c(Nc2nccc(-c3c(-c4cccc(NC(=O)c5c(F)cccc5F)c4)nn4ncccc34)n2)c1 [GSK326180]	29
COc1cc(Nc2nccc(-c3c(-c4cccc(NC(=O)c5c(F)cccc5F)c4)nn4ncccc34)n2)cc(OC)c1OC [GSK327238]	99.8
COc1ccc(-c2coc3ccc(-c4nnc(SCc5ccc(OC)c(C(F)(F)F)c5)o4)cc23)cc1	13
Oc1cc(Nc2ccnc3cc(I)ccc23)ccc1F [GW552771]	45
O=c1[nH]cc(-c2ccc(N3CCOCC3)cc2)c2sc(-c3cn[nH]c3)cc12 [GSK2276055]	0
FC(F)(F)c1ccc(/C=C/c2cncnc2Nc2ccc3[nH]c(Cc4ccccc4)nc3c2)cc1 [GW709199]	0
Nc1ncnc2c1nc(-c1ccccc1)n2-c1ccccc1 [SKF-97293]	0
Cn1cc(-c2ccc3c(c2)CCN3C(=O)Cc2cccc(Cl)c2)c2c(N)ncnc21 [GSK2606590]	45
Cc1ccc(C(=O)Nc2ccc(Nc3ccnc4cc(-c5nccs5)ccc34)cc2O)cc1.Cl [GW494702]	0
COc1cc(Nc2ncc3c(C)nc(-c4cc5ccccc5[nH]4)n3n2)cc(OC)c1OC [GW869516]	1
COc1ccc(CNC(=O)NC2CCN(c3ccnc(Nc4ccc(F)cc4)n3)CC2)cc1 [GSK1379788]	0
CCn1c(-c2nonc2N)nc2c(C#CC(C)(C)O)nc(OC[C@H](N)c3ccccc3)cc21 [GSK943949]	20
Cl.c1ccc(-c2ccc3c(Nc4ccc5[nH]ncc5c4)ccnc3c2)nc1 [GW440137]	39
COc1cccc(-c2ccc3c(NC(=O)C4CC4)n[nH]c3n2)c1 [SB-710903]	1
COc1cccc(C(=O)Nc2cccc(Oc3ccc4nc(NC(=O)C5CC5)cn4n3)c2)c1	100
CNC(=O)c1ccccc1Nc1nc(Nc2ccc(N3CCOCC3)cc2)ncc1Cl.Cl [GSK1576028]	99.9
O=C(Nc1cccc(Oc2ccc3nc(NC(=O)C4CC4)cn3n2)c1)c1ccccc1C(F)(F)F	99.9
Cc1ccc(S(=O)(=O)Nc2ccc(Nc3nccc(Nc4cccc5[nH]ncc45)n3)cc2)cc1 [GSK581271]	5
Cc1cccc(NC(=O)Nc2ccc(Oc3ncnc4ccn(C)c34)cc2)c1	73

SMILES	%Inh [%]
CC(=O)Nc1nc2cnc(Nc3cc(NC(=O)c4cccc(C5(C#N)CC5)c4Cl)ccc3C)nc2s1	60
COc1cccc(C2=C(Nc3ccc(Cl)c(C(=O)O)c3)C(=O)NC2=O)c1 [SB-390769]	47
CN(C)S(=O)(=O)c1cc(-c2ccc3nccc(-c4cccc(S(N)(=O)=O)c4)c3c2)cnc1N [GSK1669921]	1
O=C(Nc1ccccc1F)NC1CCN(c2ccnc(Nc3ccc(F)cc3)n2)CC1 [GSK1379800]	0
O=C(Nc1n[nH]c2cc(-c3ccoc3)ccc12)C1CC1 [SB-738481]	0
CSc1cccc2c(-c3ccncn3)c(-c3ccc(F)cc3)nn12 [GW514786]	0
CN(c1ccc(NC(=O)Nc2cc(C(F)(F)F)ccc2F)cc1)c1ccnc(Nc2ccc(S(N)(=O)=O)cc2)n1 [GW809893]	99.8
O=C(Nc1cccc(-c2nn3ncccc3c2-c2ccnc(Nc3ccccc3)n2)c1)c1c(F)cccc1F [GSK198271]	77
c1ccc(-c2n[nH]cc2Nc2ccnc3ccccc23)nc1 [GW694077]	11
Cl.Cl.NCC(C(=O)Nc1cc(Br)c(-c2ccnc3[nH]ccc23)s1)c1ccccc1 (stereo not shown) [GSK1269851]	0
O=C(Nc1cccc(-c2nn3ccccc3c2-c2ccnc(Nc3cccc(C(F)(F)F)c3)n2)c1)c1c(F)cccc1F [GSK292658]	36
Cc1ccc(C)c(NC(=O)NC2CCN(c3ccnc(Nc4ccc(F)cc4)n3)C2)c1 (stereo not shown) [GSK1379720]	0
COCCOCCOc1cc2ncc3c4ccc(C#N)cc4[nH]c3c2cc1OC	20
CN1CCN(Cc2cccc(-c3ccc4c(Nc5ccc(Oc6ccccc6)cc5)ccnc4c3)c2)CC1 [GW578342]	43
Cl.Cl.NCC(NCc1ccc(-c2ccnc3[nH]ccc23)s1)c1ccccc1 (stereo not shown) [GSK1321565]	5
Cn1cc(-c2ccc3c(c2)CCN3C(=O)Cc2cccc(F)c2)c2c(N)ncnc21 [GSK2603358]	6
Clc1ccc(-c2nn3ncccc3c2-c2ccnc(Nc3ccc4c(c3)OCCO4)n2)cc1 [GW829116]	35
Nc1ncc(-c2cccnc2)c2scc(-c3ccc4c(c3)CCN4C(=O)Cc3ccccc3)c12 [GSK683281]	35
